Test systems include SR leukemia; RPMI-8226 leukemia; OVCAR-8 ovarian; OVCAR-5 ovarian; OVCAR-4 ovarian; SK-OV-3 ovarian; IGROV1 ovarian; OVCAR-3 ovarian; HS 578T breast; NCI/ADR-RES ovarian; T-47D breast; BT-549 breast; MDA-MB-435 melanoma; SW-620 colon; MCF7 breast; HCT-116 colon; HCC-2998 colon; KM12 colon.
Assay in all cases: NCI-60 one-dose screen, 48 h (100 = growth as untreated, 0 = no growth, -100 = all killed)
Common to all, as to conditions: 10 µM unless noted

This is part of a sample that, as a whole, favours compounds with a hit. Of some 83,000 tested, about 20% had one in any assay.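 Results are percent growth after 48 hours of single-concentration exposure. 100 means growth as in untreated cells, lower positive values show inhibition; negative values down to -100 show cell death.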 Values without a mark were called inactive. Calls of active or inactive are those of the source. Rule for the calls: active = growth percent below 10; inactive = the rest.

On to `O=C(O)c1cccc2c1-c1ccccc1C2=O`, for which the growth in the experiment on SR leukemia is 94.2%; with RPMI-8226 leukemia, 124%; in the experiment with OVCAR-8 ovarian it was 103%; in the experiment with OVCAR-5 ovarian, 92.2%; with OVCAR-4 ovarian, 105%; with SK-OV-3 ovarian, 103%. Moreover, the growth in the experiment on IGROV1 ovarian was 85%; in the experiment on OVCAR-3 ovarian it was 102%; with HS 578T breast it was 97.7%; in the experiment on NCI/ADR-RES ovarian it was 100%; with T-47D breast it was 93.1%; with BT-549 breast it was 85.8%. The growth in the experiment on MDA-MB-435 melanoma was 97.7%; with SW-620 colon, 95.7%; in the experiment on MCF7 breast, 92.3%; in the experiment with HCT-116 colon, 92.6%; in the experiment on HCC-2998 colon it was 99%; in the experiment with KM12 colon, 97.9%.

Take `C=C1CC2(OC1=O)C(=O)N(CCCCCCCCCCCCN1C(=O)C3(CC(=C)C(=O)O3)c3ccccc31)c1ccccc12` (stereo unspecified): the growth was 2.62% (active) with SR leukemia; 3.98% (active) in the experiment with RPMI-8226 leukemia; 57% in the experiment with OVCAR-8 ovarian; 99.9% with OVCAR-5 ovarian; 88.9% in the experiment with OVCAR-4 ovarian; 105% in the experiment on SK-OV-3 ovarian. In addition, the growth was 64.8% in the experiment on IGROV1 ovarian; 66.8% in the experiment with OVCAR-3 ovarian; 91.1% in the experiment on HS 578T breast; 83.2% in the experiment on NCI/ADR-RES ovarian; 64.8% with T-47D breast; 84% with BT-549 breast. Besides, the growth with MDA-MB-435 melanoma was 73.1%; in the experiment with SW-620 colon it was 26.1%; with MCF7 breast, 38%; with HCT-116 colon, 61.3%; with HCC-2998 colon, 92.8%; in the experiment with KM12 colon, 93.6%.

Regarding `CC/C(Cc1ccccc1)=C(/c1ccc(O)cc1)c1ccc(OCCN2CCCC2)cc1`, the growth in the experiment with SR leukemia was -40.2% (active); with RPMI-8226 leukemia, -44.1% (active); with OVCAR-8 ovarian, -6.37% (active); with OVCAR-5 ovarian, 19.8%; in the experiment on OVCAR-4 ovarian, -6.26% (active); in the experiment on SK-OV-3 ovarian it was 63%. Besides, the growth was 13.9% in the experiment on IGROV1 ovarian; -79.6% (active) in the experiment on OVCAR-3 ovarian; -28% (active) with HS 578T breast; -8.18% (active) with NCI/ADR-RES ovarian; -25.2% (active) in the experiment with T-47D breast; 44.7% in the experiment on BT-549 breast. For the same compound, the growth was -100% (active) with MDA-MB-435 melanoma; -78.4% (active) in the experiment on SW-620 colon; -67.7% (active) in the experiment with MCF7 breast; -87.1% (active) in the experiment on HCT-116 colon; -90.9% (active) in the experiment on HCC-2998 colon; -75.4% (active) in the experiment on KM12 colon.

Regarding `CCOC(=O)c1c2c(n3ccc(NC(=O)CCN4CCCCC4)cc13)C(=O)c1ncccc1C2=O`, the growth in the experiment on SR leukemia was -46.6% (active); in the experiment on RPMI-8226 leukemia it was -6.64% (active); with OVCAR-8 ovarian it was -27% (active); with OVCAR-5 ovarian, -58.9% (active); with OVCAR-4 ovarian, -13.5% (active); with SK-OV-3 ovarian, 26.2%. Also, the growth with IGROV1 ovarian is 35.1%; in the experiment with OVCAR-3 ovarian, -10.9% (active); in the experiment on HS 578T breast it was 40.2%; in the experiment on NCI/ADR-RES ovarian, 36.8%; in the experiment on T-47D breast, 44.6%; in the experiment with BT-549 breast, 58.5%. The growth in the experiment on MDA-MB-435 melanoma is -61.8% (active); with SW-620 colon it was -20.2% (active); with MCF7 breast, -61.1% (active); with HCT-116 colon, -61.1% (active); in the experiment with HCC-2998 colon it was -66% (active); with KM12 colon, -75.6% (active).

For the compound `COC1C/C(=N\O)C2OC(c3ccccc3)OCC2O1` (stereo unspecified), the growth in the experiment with SR leukemia was 109%; with RPMI-8226 leukemia, 104%; in the experiment with OVCAR-8 ovarian, 114%; with OVCAR-5 ovarian, 109%; in the experiment on OVCAR-4 ovarian, 104%; in the experiment on SK-OV-3 ovarian, 100%. The growth in the experiment on IGROV1 ovarian is 109%; with OVCAR-3 ovarian it was 110%; in the experiment on HS 578T breast it was 106%; in the experiment on NCI/ADR-RES ovarian, 103%; in the experiment on T-47D breast, 103%; in the experiment with BT-549 breast, 105%. For the same compound, the growth with MDA-MB-435 melanoma is 102%; with SW-620 colon it was 105%; in the experiment on MCF7 breast, 102%; with HCT-116 colon, 97.9%; with KM12 colon it was 121%.

With `Oc1cc(O)c2c(=S)cc(-c3ccc(Cl)cc3)oc2c1`, the growth was 36.1% with SR leukemia; -4.71% (active) in the experiment on RPMI-8226 leukemia; 35% with OVCAR-8 ovarian; 60.3% with OVCAR-5 ovarian; 6.46% (active) in the experiment with OVCAR-4 ovarian; 61.8% in the experiment on SK-OV-3 ovarian. Moreover, the growth is 26.1% in the experiment with IGROV1 ovarian; 17.6% with OVCAR-3 ovarian; 40.5% with HS 578T breast; 25.5% in the experiment on NCI/ADR-RES ovarian; 0.614% (active) in the experiment with T-47D breast; 38.4% in the experiment on BT-549 breast. Further, the growth with MDA-MB-435 melanoma was 25.9%; in the experiment on SW-620 colon it was 41.5%; with MCF7 breast, 6.22% (active); with HCT-116 colon, 17.6%; in the experiment on HCC-2998 colon, 57.7%; in the experiment with KM12 colon, 38.7%.

For `CNC(=O)c1cc(Oc2ccc3nc(NC(=O)Nc4ccc(N5CCC(N(C)C)CC5)cc4)sc3c2)ccn1`, the growth was 0.621% (active) in the experiment with SR leukemia; 74.2% with RPMI-8226 leukemia; 89.3% in the experiment with OVCAR-8 ovarian; 114% in the experiment with OVCAR-5 ovarian; 80.7% with OVCAR-4 ovarian; 102% in the experiment on SK-OV-3 ovarian. The growth with IGROV1 ovarian is 89%; in the experiment with OVCAR-3 ovarian it was 90.1%; with HS 578T breast, 80.9%; in the experiment on NCI/ADR-RES ovarian, 110%; in the experiment on T-47D breast, 78.1%; with BT-549 breast, 98.7%. The growth in the experiment on MDA-MB-435 melanoma was 98.8%; in the experiment on SW-620 colon, 71.6%; in the experiment with MCF7 breast, 67.7%; in the experiment with HCT-116 colon, 39%; in the experiment on HCC-2998 colon it was 95.4%; in the experiment on KM12 colon, 60.4%.

Regarding `Cc1cc(=O)oc2cc(Oc3nc(-c4ccc(Cl)cc4)cn4c(-c5ccc(Cl)cc5)cnc34)ccc12`, the growth was 50.9% in the experiment on SR leukemia; 93.7% in the experiment on RPMI-8226 leukemia; 92.5% with OVCAR-8 ovarian; 94.6% in the experiment with OVCAR-5 ovarian; 85.6% with OVCAR-4 ovarian; 103% in the experiment on SK-OV-3 ovarian. The growth in the experiment on IGROV1 ovarian is 97.6%; in the experiment with OVCAR-3 ovarian it was 107%; in the experiment with HS 578T breast, 87.8%; in the experiment on NCI/ADR-RES ovarian, 78.8%; in the experiment with T-47D breast it was 104%; in the experiment on BT-549 breast it was 89.4%. The growth was 75.5% in the experiment with MDA-MB-435 melanoma; 66.7% with SW-620 colon; 73.1% with MCF7 breast; 92.1% in the experiment on HCT-116 colon; 106% in the experiment on HCC-2998 colon; 81.2% with KM12 colon.

In the case of `COc1cc(NCCCCN=C(N)N)c2ncccc2c1`, the growth was 116% in the experiment with SR leukemia; 87.7% with RPMI-8226 leukemia; 60.8% in the experiment on OVCAR-8 ovarian; 86.7% in the experiment with OVCAR-5 ovarian; -99.4% (active) in the experiment with OVCAR-4 ovarian; 88.3% with SK-OV-3 ovarian. The growth is 56.8% in the experiment with IGROV1 ovarian; 8.54% (active) with OVCAR-3 ovarian; 94% with HS 578T breast; 104% with NCI/ADR-RES ovarian; 18% with T-47D breast; 54.4% with BT-549 breast. Besides, the growth in the experiment on MDA-MB-435 melanoma was 104%; with SW-620 colon it was 80.8%; in the experiment with MCF7 breast it was -48% (active); in the experiment on HCT-116 colon, 79.1%; in the experiment on HCC-2998 colon it was 84.3%; with KM12 colon it was 47.5%.

The values are drawn from PubChem BioAssay (NCI).
